Activity change (PNC), negative = inhibition data for 48 compounds are collected here from PubChem BioAssay AID2417 (National Center for Advancing Translational Sciences (NCATS), 2010).

Out of some 140,000 compounds screened, about 4,300 (3.1%) were called active. Roughly 21% stayed inconclusive and do not appear here. The full list was thinned out, with actives kept by preference. Values without a mark were called inactive.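 How the source made its calls: active means readout at or below -70, meaning at least 70% loss of cells showing the perinucleolar compartment, a nuclear body marking cancer cells; inconclusive means readout between -30 and a set limit; inactive means the rest.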

This experiment is described as follows: High Content Assay for Compounds that inhibit the Assembly of the Perinucleolar Compartment.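 Further: plate controls were DMSO wells for no effect and camptothecin positive control wells for full effect.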 To be noted: PC3M PTB-GFP, PNC prevalence imaging, 16 h; at 10 µM; active compounds read low. The procedure, abridged:
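Compounds are pinned in duplicate onto adhered PC3M cells stably expressing GFP-tagged PTB and incubated 16 h at 37 C. Cells are then fixed, nuclei stained with Hoechst, and PNC-positive cells counted.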
With `CC(c1ccccn1)N(CCN(C)C)C(=S)Nc1ccccc1F` (stereo not drawn), the activity change (PNC), negative = inhibition is -111% (active).
Take `CC(C)Nc1nc(N(c2ccccc2)c2ccccc2)nc(-n2ccnc2)n1`: the activity change (PNC), negative = inhibition was -4.69%.
On to `Cc1ccc(C(=O)OCc2nc(N)nc(Nc3ccccc3C)n2)cc1`, for which the activity change (PNC), negative = inhibition was -25%.
In the case of `COCC(=O)Nc1nnc(COc2ccccc2)s1` it was 5.3%; in that of `CN(C)/N=C/c1cc(Cl)cc([N+](=O)[O-])c1O`, 3.04%.
As to `O=c1c2ccccc2c(-c2ccc(F)cc2)nn1-c1ccc(C(F)(F)F)cc1`, the activity change (PNC), negative = inhibition is -1%.
To `Cc1ccc(S(=O)(=O)NCC(=O)N2CCN(c3ccccn3)CC2)cc1` belongs -10%; to `CCCCc1nc(NCc2ccccc2)c(C#N)c2c1CCCC2`, 225%; to `N#C/C(C(=O)N1CCOCC1)=C1/SC(Cc2ccc(F)cc2)C(=O)N1c1ccccc1` (stereo not drawn), 2.9%.
For `N#CCOc1ccc(C2=NO[C@@H]3[C@@H]4C[C@@H]([C@H]5C(=O)N(c6ccc7c(c6)OCO7)C(=O)[C@@H]45)[C@H]23)cc1`, the activity change (PNC), negative = inhibition is -91.1% (active).
Take `CCOc1ccc(NC(=O)Nc2cc(C)ccc2OC)cc1`: the activity change (PNC), negative = inhibition is -3.12%.
In the case of `Cc1ccccc1N/C(SCc1ccc(Cl)cc1)=C(/C#N)C(N)=O` it was -1.22%.
To `CCOC(=O)c1c(-c2ccc(C)cc2C)csc1NC(=O)CSc1nnnn1C` belongs -85.2% (active); to `O=C(CN1C(=O)/C(=C\c2ccc(C(F)(F)F)cc2)Sc2ccccc21)NCc1ccco1`, 37.6%.
Consider `COc1ccc(-c2nc(CS(=O)CC(=O)NCc3ccccn3)c(C)o2)cc1` (stereo not drawn), for which the activity change (PNC), negative = inhibition is -19.8%.
For the compound `CCOc1nc(-c2ccc(OC)cc2)ccc1-c1noc(-c2cc(OC)c(OC)c(OC)c2)n1`, the activity change (PNC), negative = inhibition is -17.5%.
Turning to `O=C(COC(=O)/C=C/c1cccc(Cl)c1)NCCc1ccccc1`, the activity change (PNC), negative = inhibition was -23.6%.
In the case of `CO/N=C/c1ccc(N2CCN(C(=O)c3cccc(Cl)c3)CC2)c([N+](=O)[O-])c1`, the activity change (PNC), negative = inhibition was 77.9%.
As to `CNC(=S)N/N=C/c1ccc(OCc2ccccc2)c(Br)c1`, the activity change (PNC), negative = inhibition was 23.4%.
In the case of `COC(=O)c1c(C)[nH]c(C(=O)/C=C/c2ccc(Cl)cc2)c1C` it was 0.424%; in that of `O=C(NCc1ccccc1Cl)C1CCC(CNc2c(N3CCCCC3)c(=O)c2=O)CC1` (stereo not drawn), 42.7%.
In the case of `COCc1cc(C)nc2sc3c(=O)n(-c4cccc5ccccc45)nnc3c12`, the activity change (PNC), negative = inhibition is 0.942%.
As to `Cc1ccc(C(=O)/C=C/c2c(C)nn(-c3ccccc3)c2Cl)cc1`, the activity change (PNC), negative = inhibition was -11.1%.
In the case of `Cc1nn(Cc2ccc(Cl)cc2)c(Cl)c1/C=N/NC(=O)c1cccnc1` it was 35.8%; in that of `CCOC(=O)c1ccc(NC(=O)CSc2ncccn2)cc1`, -27.8%.
Turning to `c1ccc(-c2nnc(SCc3nc4ccccc4[nH]3)o2)cc1`, the activity change (PNC), negative = inhibition was 25.5%.
In the case of `CCOC(=O)c1sc(NC(=O)c2cc(S(=O)(=O)N3CCOCC3)ccc2C)nc1C` it was -23.4%.
In the case of `O=C(Nc1nnc(SCc2ccc(Cl)cc2Cl)s1)C1COc2ccccc2O1` (stereo not drawn) it was 43%; in that of `Cc1cnc(NC(=O)CSc2nnc(-c3ccc(Cl)cc3Cl)n2N)s1`, -100% (active).
In the case of `COc1ccc(-n2c(C)cc(C(=O)COC(=O)c3cc(OC)c(OC)cc3NC(=O)c3cccs3)c2C)cc1` it was 173%; in that of `COc1ccc2nc(NC(=O)[C@@H]3CCCN3C(=O)c3cccs3)sc2c1`, 34.3%.
Turning to `Clc1ccc(CSc2nnc(/C=C/c3ccccc3)o2)c(Cl)c1`, the activity change (PNC), negative = inhibition is -87.5% (active).
To `O=C(Nc1ccccc1F)c1ccccc1-c1ccc(C(F)(F)F)cc1` belongs 16.7%; to `Cc1ccc(NC(=S)NCc2ccccc2Cl)c(C)c1`, 22.9%; to `CC(=O)NC1C(Oc2ccc(C)cc2)OC2COC(c3ccco3)OC2C1O` (stereo not drawn), -119% (active).
For the compound `CCn1c(=N)n(CC(=O)c2cccc(OC)c2)c2ccccc21`, the activity change (PNC), negative = inhibition is -117% (active).
In the case of `Cc1cc(C)n(C(=O)c2ccc(S(=O)(=O)N3CCCC3)cc2)n1` it was 5.75%; in that of `Nc1nc(NCCCN2CCOCC2)nc(Nc2ccccc2)c1[N+](=O)[O-]`, -16.9%; in that of `COc1ccccc1-c1nnc(SCC(=O)Nc2cc(C)on2)o1`, -4.25%.
Regarding `CCCCOc1ccc(C(=O)NCC(=O)OCC(=O)N2CCN(S(=O)(=O)c3ccc(C)cc3C)CC2)cc1`, the activity change (PNC), negative = inhibition was 24.8%.
In the case of `CC(OC(=O)CNS(=O)(=O)/C=C/c1ccccc1)C(=O)Nc1ccc(S(=O)(=O)N2CCCC2)cc1` (stereo not drawn) it was 64.4%; in that of `CC1CCN(S(=O)(=O)c2ccc(S(=O)(=O)NCc3ccco3)cc2)CC1`, -100% (active); in that of `O=C(CNS(=O)(=O)c1ccccc1)NCC(=O)OCc1ccccc1F`, 26%.
On to `Cc1cc(N2CCOCC2)nc(-c2ccc(Br)cc2)n1`, for which the activity change (PNC), negative = inhibition is -19.2%.
Consider `O=[N+]([O-])c1ccc(N2CCNCC2)cc1NCc1cccnc1`, for which the activity change (PNC), negative = inhibition was 59.2%.
On to `N=c1c2c(-c3ccccc3)c(-c3ccccc3)n(Cc3ccccc3)c2ncn1CCCO`, for which the activity change (PNC), negative = inhibition is -90.2% (active).
Regarding `C=CCn1c(SCC(=O)NC23CC4CC(CC(C4)C2)C3)nc(O)cc1=O`, the activity change (PNC), negative = inhibition is -100% (active).
On to `O=C(Nc1ccccc1)c1ccc2nsnc2c1`, for which the activity change (PNC), negative = inhibition is -106% (active).
